zVAD death inh – L929 zVAD cell death inhibition; L929 zVAD necroptosis rescue, ATP luminescence, 24 h; with zVAD 60 µM; actives 0.38% (n = 220,000); AID 1377; viability rescue, % at 10 µM;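 active = activation, scaled between plate controls, above about 75%, limit read from the data; inactive = activation under that limit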
TNF necrop inh – inhibitors of TNF-alpha induced necroptosis in Jurkat FADD-/- cells; activation (protection from cell death), % at 10 µM; Jurkat FADD-/- TNF necroptosis rescue, ATP luminescence, 24 h; 0 = TNF only, 100 = no-TNF cells; actives 0.068% (n = 220,000);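 active = activation, meaning protection from cell death, of at least 50% relative to plate controls; inactive = activation below 50%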;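 also: necroptosis triggered by 40 ng/mL TNF-alpha added together with compound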
m-calpain inh – inhibitors of pig calpain II. actives 0.37% (n = 220,000). purified calpain II, fluorogenic peptide substrate, 30 min. inhibition, % at 16 µM;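 active = inhibition above about 50%, limit read from the data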
Mcl1-Bid inh – disrupts binding of human Mcl-1 to Bid peptide. Q07820. TR-FRET Mcl-1/Bid-Dy647 peptide binding, 1536-well. inhibition, % at 21.7 µM. actives 0.97% (n = 220,000). AID 1021;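 active = compounds that cut the binding signal by more than half at the single screening dose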;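 also: His-tagged Mcl-1 with europium anti-His antibody binding Bid BH3 peptide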
Target sequence (Q07820 whole entry, looked up): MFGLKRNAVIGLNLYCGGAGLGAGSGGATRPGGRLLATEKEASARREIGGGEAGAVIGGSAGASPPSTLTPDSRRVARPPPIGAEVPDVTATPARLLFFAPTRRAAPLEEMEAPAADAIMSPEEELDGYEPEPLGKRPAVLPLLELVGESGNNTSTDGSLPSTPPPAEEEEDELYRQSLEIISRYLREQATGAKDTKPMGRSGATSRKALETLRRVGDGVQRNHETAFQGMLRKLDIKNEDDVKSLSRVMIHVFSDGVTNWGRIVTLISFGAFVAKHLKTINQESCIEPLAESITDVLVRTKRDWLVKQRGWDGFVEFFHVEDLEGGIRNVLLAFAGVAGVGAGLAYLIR
Bim-Mcl-1 – disrupts Bim peptide binding to human Mcl-1; Bead-based flow cytometry, Bim peptide-Mcl-1 binding; inhibition, % at 10 µM; actives 0.1% (n = 190,000); in the data active = inhibition above about 40%
Mcl1-Noxa inh – disrupts binding of human Mcl-1 to Noxa peptide. TR-FRET Mcl-1/Noxa peptide binding, 2 h. inhibition, % at 21.7 µM. actives 1.5% (n = 220,000). AID 1022;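 active = compounds that cut the protein-peptide binding signal by more than 50% relative to plate controls in a single-dose test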;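 also: His-tagged Mcl-1 with rhodamine Noxa BH3 peptide and terbium anti-His antibody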
Numbers stand for hits; – = inactive; · = no result shown. Rows were chosen to be rich in hits. Some 2.8% of all compounds tested hit in one or more screens of this group.

SMILES	zVAD death inh	TNF necrop inh	m-calpain inh	Mcl1-Bid inh	Bim-Mcl-1	Mcl1-Noxa inh
CCCCN1C(=O)C2C3C=CC(C2C1=O)C1C2C(=O)N(CCCC)C(=O)C2C31 (centres undefined)	–	–	–	–	–	–
CN(C)S(=O)(=O)c1ccc(C(=O)OCC(=O)c2ccc3c(c2)NC(=O)CO3)cc1	–	–	–	–	·	–
O=C(CCCN1C(=O)c2ccccc2C1=O)NCCN1C(=O)S/C(=C\c2cccs2)C1=O	–	–	–	–	–	–
O=C(/C=C/c1ccco1)c1ccc(O)cc1	–	–	–	–	–	–
O=C(CSc1ncccn1)NC(=O)NCc1ccco1	–	–	–	–	–	–
CCOc1cc(S(=O)(=O)Nc2ccccc2CC)ccc1Cl	–	–	–	–	–	55.8
CC(C)N1C(=O)/C(=C\c2nc3ccccc3c(=O)[nH]2)c2ccccc21	–	–	–	69.9	–	55.4
COc1ccc(NC(=O)CN(C)C(C)C(=O)N2CCCCC2)cc1 (centres undefined)	–	–	–	56	–	–
C/C(=N\N=C(N)N)c1ccc(C)c(C)c1	–	–	–	–	·	–
COc1ccc2nc(NC3=NCCC3)sc2c1	–	–	–	–	–	–
COC(=O)N/N=C/c1ccc(-c2ccc(Cl)cc2Cl)o1	–	–	–	–	·	–
C=CCc1ccc(OCCCCCN2CCOCC2)c(OC)c1	–	–	–	–	–	–
CC(C)CC1NC(=O)N(CC(=O)N2c3ccccc3NC(=O)C2(C)C)C1=O (centres undefined)	–	–	–	–	–	82
Cc1cc(C)n(CCc2nc(-c3ccco3)cs2)n1	–	–	–	–	–	53
CCOC(=O)Cc1nnc(Nc2ccc(C)cc2C)c2ccccc12	–	–	–	–	–	–
O=C(NNc1c(F)c(F)cc(F)c1F)c1cc2ccccc2oc1=O	–	–	–	–	–	–
c1ccc(CNc2ncnc3scc(-c4cccs4)c23)nc1	–	–	–	–	–	–
CC(=O)C1C(c2ccc(F)c(F)c2)NC(=O)NC1(O)C(F)(F)F (centres undefined)	–	–	–	–	–	–
Cc1ccc(C(C)C)c(OCCN(C)C)c1	–	–	–	59.5	–	–
c1ccc(-c2nn[nH]n2)nc1	–	–	–	–	·	–
NS(=O)(=O)c1ccc(NC(=O)COC(=O)C23CC4CC(CC(C4)C2)C3)cc1	–	–	58	–	–	–
Cc1nn(Cc2ccccc2)c(N)c1-c1ccccc1	–	–	–	–	–	–
Cn1c(CSc2nc3ccccc3s2)nnc1SCC(=O)NCc1cccnc1	–	–	–	94	–	–
CCOC(=O)c1c(C)[nH]c(C(=O)COC(=O)/C=C/c2ccc(O)c(OC)c2)c1C	–	–	–	–	–	–
O=C1C2C3C=CC(C2C(=O)N1CCCO)C1C2C(=O)N(CCCO)C(=O)C2C31 (centres undefined)	–	–	–	62.9	–	–
SMILES	zVAD death inh	TNF necrop inh	m-calpain inh	Mcl1-Bid inh	Bim-Mcl-1	Mcl1-Noxa inh
C#CCOCCOCCOCCNc1nc(N2CCN(C(=O)[C@H](CCCCN)n3cc([C@@H](N)C(C)CC)nn3)CC2)nc(N2CCN(C(=O)[C@H](CCCCN)n3cc([C@@H](N)CO)nn3)CC2)n1 (some centres undefined)	–	–	–	88.5	–	–
CCCNC(=O)c1ccc(CN2CCOCC2)cc1	–	–	–	–	–	–
O=C(O)Cc1sc(N/N=C\c2ccccc2)nc1-c1ccccc1	–	–	–	–	–	61.9
O=C(O)c1ccc(N/N=C/c2ccc(-c3cccc(Cl)c3)o2)cc1	–	–	–	–	·	–
COc1ccc(-n2cc(-c3ccc(OC(F)F)cc3)[n+]3c2CCCCC3)cc1	–	–	–	90.5	–	–
Cc1ccc2c(c1)C(CCN)C(=O)N2Cc1ccccc1 (centres undefined)	–	–	–	–	–	–
Oc1cc2c(cc1O)[C@@H](c1ccccc1)CNCC2	–	–	–	–	–	67
C(=N\N1CCN(Cc2ccccc2)CC1)/c1ccccc1	–	–	–	–	·	–
CCCC(=O)Nc1ccc(-c2csc(N/N=C\c3ccncc3)n2)cc1	–	–	–	–	·	–
Cc1cc(C(=O)CSc2nnc(-c3cccs3)o2)c(C)n1-c1ccccc1	–	–	–	–	–	–
CCOc1ccc(NC(=O)CN(C)CC(=O)Nc2ccccc2SC)cc1OCC	–	–	–	–	–	–
O=C(O)CCCCCN1C(=O)/C(=C\c2cn(-c3ccccc3)nc2-c2cccs2)SC1=S	–	–	–	89	·	99
Cc1ccc(CC(=O)N2CCN(C(=O)c3ccco3)CC2)cc1	–	–	–	–	–	–
O=C1CCCc2c1[nH]c1ccccc21	–	–	–	–	–	–
O=C(CCc1nnc(CCC2CCCCC2)o1)NCCc1cccnc1	–	–	–	–	–	–
Cc1cc(=O)[nH]c(SCC(=O)c2ccc3c(c2)NC(=O)CO3)n1	–	–	–	97	·	–
CCCC(c1nnnn1C1CCCCC1)N1CCN(C2CCCC2)CC1 (centres undefined)	–	–	–	51.4	–	–
Cc1ccc(-n2c(SCC(=O)NCc3ccco3)nc3sc4c(c3c2=O)CC(C)(C)SC4)cc1	–	–	–	88.7	–	–
CC1CC(C)CN(C(=O)C(C)N(C)CC(=O)Nc2ccc(Cl)cc2)C1 (centres undefined)	–	–	–	–	–	–
O=C1NN(c2ccccc2)C(=O)/C1=C\c1cccc(OC(=O)c2cccs2)c1	–	–	–	–	–	57
Cc1c(N(C(=O)c2ccccn2)C2(C(=O)NC3CCCC3)CCCCC2)c(=O)n(-c2ccccc2)n1C	–	–	–	–	–	–
CCC(c1nnnn1Cc1cccs1)N1CCN(C2CCCC2)CC1 (centres undefined)	–	–	–	54.3	–	–
Cc1cc(C(=O)O)ccc1-n1c(C)cc(/C=C(/C#N)C(=O)Nc2ccccc2)c1C	–	–	58.6	–	–	–
COc1ccc(C(=O)/C=C/C(=O)N(CC(=O)NC2CCCCC2)CC2CCCO2)c(O)c1 (centres undefined)	–	–	–	–	–	68
O=C(O)c1ccc(-n2cccc2/C=C2/NC(=O)N(c3ccccc3)C2=O)cc1	–	–	–	–	·	72
SMILES	zVAD death inh	TNF necrop inh	m-calpain inh	Mcl1-Bid inh	Bim-Mcl-1	Mcl1-Noxa inh
COc1ccccc1NC(=O)CSc1nnnn1-c1ccc2c(c1)OCO2	–	–	–	99.4	–	–
Cc1ccnc(NC(=O)CCC(=O)N(CC(=O)NC2CCCCC2)Cc2cccs2)c1	–	–	–	–	–	–
Cc1cccc(NC(=O)c2cc(-c3ccccn3)nc3ccccc23)c1C	–	–	–	–	–	–
CC(C)c1nnc(NC(=O)CCC(=O)N2CCN(c3ccccn3)CC2)s1	–	–	–	–	–	–
COC(=O)c1ccccc1NC(=O)Nc1cc(C)ccn1	–	–	–	–	–	–
Fc1ccccc1N1CCN(CC2CC3C=CC2C3)CC1 (centres undefined)	–	–	–	–	–	–
CC1(C)C(=O)Nc2ccccc2N1C(=O)Cn1ncc(Cl)c(Cl)c1=O	–	–	–	–	·	58
O=C(Nc1ccc(N2CCOCC2)cc1)Nc1ccc(Cl)c(Cl)c1	–	–	–	–	–	82

Screening data as filed in PubChem.
